Shown are actives, neighbours in structure and some others; about 9.6% of the full set was active somewhere.
Insulin prom up – MIN6 insulin promoter up-regulation | 190,000 tested, 0.3% active | z-score at 5 µM | MIN6 insulin promoter-GFP reporter, high-content imaging; hits give high values;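 active means z-score above 3 at 5 µM with at least 500 cells counted in the well; inconclusive means wells under 500 cells, flagged as cytotoxic or low count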
HCT116 PTEN-null – PTEN-deleted cell growth suppression | HCT116 PTEN-null viability, CellTiter-Glo, 60 h; hits give low values | viability, % at 10 µM | 140,000 tested, 1.2% active;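 active means viability at or below a set limit, 4 SD under the median of all tested compounds, cut at about 3.7% in these data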;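 further: PTEN knockout HCT116 line with beta catenin targeted HCT116 as companion control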
INS promoter inh – TRM-6 insulin promoter activity inhibition; TRM-6 cells (human fetal islet line), insulin promoter-eGFP reporter, imaging; reporter expression induced with tamoxifen; inhibition, % at 2 µM; 130,000 tested, 0.9% active; AID 1273;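 active means inhibition above the mean plus 3 SD, with well images judged a real hit on visual review, cut at about 60% in these data, passing the limit was not always enough; inconclusive means inhibition over the cutoff but images rejected on review; inactive means inhibition not above the cutoff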
HCT116 bCat-KO – beta-catenin-lacking colon tumor cell growth suppression; viability, % at 10 µM; AID 818; 140,000 tested, 1.5% active; HCT116 beta-catenin knockout viability, CellTiter-Glo, 60 h; hits give low values;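 active means viability at or under a set limit, the compound median less 4 SD, cut at about 6% in these data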;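 further: 0% = Hyamine 1622 control at 20 µM and 100% = untreated cell control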
Lmaj promast – inhibitors of Leishmania major promastigote growth; Leishmania major promastigotes, resazurin fluorescence viability; inhibition, % at 10 µM; 200,000 tested, 9% active; AID 1063; in the data active means inhibition above about 50%;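 further: promastigotes grown with compound for 44 hours at 28 °C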
Autophagy HCS – alters autophagy in cells; 190,000 tested, 0.98% active; MEF GFP-LC3 puncta imaging; test concentration mostly 10 µM; calls only at 10 µM (by protocol); AID 463193;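 active means percentage of spot-positive cells more than 3 SD above its plate mean, without a fluorescence outlier flag or 80% toxicity; inconclusive means no clear call, values can overlap the other calls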;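 further: spot-positive cell cutoff set from DMSO-treated cells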
Active calls of the source: *; i = inactive; ? = inconclusive; nt = no result given; + = active, no number.

SMILES	Insulin prom up	HCT116 PTEN-null	INS promoter inh	HCT116 bCat-KO	Lmaj promast	Autophagy HCS
Cc1cc(Nc2ccccc2)nn1C(=O)c1ccccc1	0.11	1.2*	nt	1.5*	41	i
Cc1cc(C)c(C)c(OC(=O)c2sc(Cl)nc2C)c1	-0.78	2.3*	50	1.7*	1	i
COc1ccc(S(=O)(=O)N(CCCN2CCOCC2)Cc2cccc3ccccc23)cc1	0.77	93	17	94	99*	i
BrC(=C\c1ccccc1)/C=N/n1cnnc1	-0.47	nt	-120	nt	100*	i
COc1cc(/C=N/N=C2/SCC(=O)N2c2ccc(O)cc2)ccc1O	-0.43	nt	-20	nt	16	i
CCCCN1C(=O)C(O)(CC(=O)c2c(C)coc2C)c2ccccc21 (configuration not stated)	0.26	nt	-2	nt	9	i
Cc1cc(SCC(=O)Nc2cccc(S(=O)(=O)NC3=NCCCCC3)c2)nc2ccccc12	0.21	nt	nt	nt	nt	nt
Cc1ccc(C(c2nnnn2C2CCCCC2)N(C)C2CCCCC2)cc1 (configuration not stated)	-0.2	50	nt	48	72*	i
COc1ccc(/C=N/Nc2ncnc3c2[nH]c2ccccc23)c(OC)c1OC	-0.17	87	31	94	66*	i
CCCOc1ccccc1-n1sc2c(c1=S)-c1cc(OC)cc3c1N(C(=O)C3=O)C2(C)C	nt	3.0*	-14	46	-7	i
Cc1cc(=O)c2ccc3ccccc3c2[nH]1	nt	90	-3	82	54*	i
O=C(CN1CCSCC1)N/N=C/c1ccccc1F	nt	95	nt	95	-2	i
C=CCOc1ccc2nc(NC(=O)OC)[nH]c2c1	-1.7	16	nt	13	12	+
CCN(CC(=O)NCc1ccc(F)cc1)CC(=O)Nc1ccc(S(=O)(=O)N2CCCC2)cc1	-0.48	nt	nt	nt	98*	i
CN(C)CCNC(=O)COc1ccc(C23CC4CC(CC(C4)C2)C3)cc1	-0.71	nt	nt	nt	101*	i
CCOc1ccccc1NC(=O)Nc1cccc(NC(C)=O)c1	-0.45	nt	nt	nt	nt	nt
O=C(/C=C/c1cccs1)Nc1cccc(NC(=O)/C=C/c2cccs2)n1	-0.91	29	nt	36	55*	i
Cc1nnc(SCc2nc3scc(-c4ccccc4)c3c(=O)[nH]2)s1	0.2	nt	nt	nt	nt	nt
CS(=O)(=O)/C(C#N)=C/c1c(-c2ccccc2)nc2n1CCS2	1.1	nt	nt	nt	nt	nt
CCc1ccc2c(c1)C(c1ccc([N+](=O)[O-])cc1)=NNC(c1ccc(C)cc1)=N2	0.46	32	-12	39	85*	i
CC(C)c1onc(C(=O)NCc2ccccn2)c1[N+](=O)[O-]	-0.46	nt	18	nt	-5	i
O=C1N(Cc2cccc(Cl)c2)C[C@@H]2C[C@@H](c3ccco3)N3CCC[C@@]123	-0.24	nt	i	nt	0	i
COc1ccc(C2(O)CCN(CC(=O)Nc3nccs3)CC2)c(OC)c1	1.4	92	nt	90	88*	i
CCOCCOc1cccc(C(=O)NC(c2ccccc2)C(C)C)c1 (configuration not stated)	1.5	nt	-53	nt	9	i
O=c1cc(CN2CCN(c3ccc(O)cc3)CC2)nc2scc(-c3ccccc3)n12	-0.56	nt	43	nt	-1	i
SMILES	Insulin prom up	HCT116 PTEN-null	INS promoter inh	HCT116 bCat-KO	Lmaj promast	Autophagy HCS
CCN(CC)S(=O)(=O)c1cc(NC(=O)[C@@H](NC(N)=O)C(C)C)ccc1C	0.12	nt	nt	nt	1	i
COc1ccc2c(c1)-c1nc(/N=C/c3ccccc3O)sc1CC2	0.03	100	nt	93	-6	i
Fc1ccccc1Nc1n[nH]c(=S)s1	0.09	nt	nt	nt	-2	i
O=C(Nc1nccs1)C1CC2CCC1C2 (configuration not stated)	2.5	nt	14	89	2	i
COC(=O)c1sc(NC(=O)c2ccco2)c(C#N)c1C	0.37	nt	nt	nt	nt	nt
C=CCn1c(SCc2c(C)noc2C)nc2sc3c(c2c1=O)CCCCC3	-4.2	55	-3	34	1	i
O=[N+]([O-])c1nn(-c2ccc3c(c2)OCCO3)n(O)c1=NCCCO	-0.23	86	2	88	72*	i
Cc1cc(C)c2cc(CN(Cc3nnnn3C3CCCCC3)CC3CCCO3)c(=O)[nH]c2c1 (configuration not stated)	-0.34	78	nt	76	99*	i
Cc1ccc(C)c(N2CCN(C(=S)NC3CCCCC3)CC2)c1	-0.04	95	-25	96	58*	i
O=C(OCCN1C(=O)c2cccc3c(N4CCOCC4)ccc(c23)C1=O)c1ccc(Cl)cc1Cl	nt	9	nt	10	5	+
Nc1c(-c2cccc([N+](=O)[O-])c2)nc2ccccn12	0.61	85	69*	79	-1	i
CCCCOC(=O)Cn1c2ccc(OC)cc2c2nc3ccccc3nc21	0.44	3.1*	-19	4.8*	2	+
COc1ccc(-n2c(O)cnc2Nc2nc(C)cc(C)n2)cc1OC	1.6	96	-11	102	-3	i
Cc1ccc(C(=O)Oc2ccc(Cl)c3cccnc23)cc1[N+](=O)[O-]	0.64	10	-53	4.5*	98*	i
CCCc1nn(C)c(C(=O)Nc2ccc(CC)cc2)c1Cl	-0.45	93	nt	89	-5	i
Cc1ccc(NC(=O)CCl)cc1S(=O)(=O)N1CCCCCC1	0.01	nt	0	nt	91*	+
CC(=O)c1ccc(NC(=O)c2ccccc2Sc2ncnc3sc(C)c(C)c23)cc1	0.54	85	-13	90	2	i
C/C(=N\NC(=O)c1c(Br)c(C)nn1C)c1ccc(NC(=O)C(C)Oc2ccc(Cl)cc2C)cc1 (configuration not stated)	-0.42	1.4*	nt	0.9*	98*	i
O=CNCCCc1nc2ccccc2n1Cc1cccc2ccccc12	-1.3	92	-4	94	93*	i
COc1ccc(CNc2ncccn2)cc1OC	-0.34	nt	47	nt	-8	i
COc1ccc(/C=C/c2nc3ccccc3n2C)cc1	-0.25	nt	11	nt	85*	i
CCOC(=O)c1c(C)oc2c1cc(O)c1ccccc12	-0.22	85	55	90	-7	i
O=C(CCN1CCN(C/C=C/c2ccccc2)CC1)Nc1ccc(Cl)cc1	-0.14	41	-16	29	76*	i
COC(=O)c1ccc(NC(=O)CSC2=NC(=O)C(c3ccccc3)C(=O)N2)cc1 (configuration not stated)	-0.04	105	27	96	53*	i
O=C(CC1C(=O)N(c2ccccc2)C(=S)N1c1ccccc1)c1ccc(Br)cc1 (configuration not stated)	0.22	81	-21	97	51*	i
Cc1[nH]c2ccccc2c1/C=N/NC(=O)C1CC1(c1ccccc1)c1ccccc1 (configuration not stated)	0.04	3.4*	-54	2.7*	99*	i

Source: PubChem BioAssay
